Source: PubChem (National Center for Advancing Translational Sciences (NCATS))
Sm TGR inh: blocks Schistosoma mansoni thioredoxin glutathione reductase. Q962Y6. purified TGR, DTNB reduction, TNB absorbance 405 nm. Potency, µM (doses to about 114 µM), usual class: inhibitors. 360,000 compounds, 3% hits. AID 485364; further: nearly all actives have a fitted effect of over 60% in size
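First, TGR (20 nM dispensed) and NADPH were mixed with compound. Second, a 15 min room-temperature incubation followed. Third, further NADPH and then DTNB were added to start the reaction. Finally, TNB absorbance was monitored kinetically.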
RE007 growth inh: less growth of the S. pombe RE007 Vpr strain; S. pombe RE007 Vpr strain, BacTiter-Glo ATP luminescence, 24 h; Potency, µM (titrated, usually from 92.2 µM), actives largely listed as inhibitors; 360,000 compounds, 0.21% hits; AID 651644; active means well fitted falling curve with a large enough effect; inconclusive means small, poorly fitted or top-dose-only effect; inactive means no such curve, though single readings can be large or run the other way; further: nearly all actives have a fitted effect of over 50% in size
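Fission yeast RE007 carrying one integrated HIV-1 vpr copy, seeded at OD 0.01 in PMG+AL medium with 23 nL pinned compound. Grown 24 h at 30 degrees; viability read by BacTiter-Glo luminescence after 5 min.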
TbPYK inhibitor: inhibitors of Trypanosoma brucei pyruvate kinase; AID 624173; TbPYK enzyme, Kinase-Glo Plus ATP luminescence, 45 min; Q57TT1; 410,000 compounds, 0.12% hits; Potency, µM (doses to about 76.8 µM), hits mostly inhibitors; further: nearly all actives have a fitted effect of over 50% in size
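Quantitative HTS: titrated library compounds versus trypanosomal pyruvate kinase in TEA buffer (pH 7.2) containing KCl, MgCl2, BSA and Tween-20. Reactions were initiated with ADP, 130 uM final. Kinase-Glo Plus luminescence was read after 45 min at RT.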
Giardia FBPA inh: inhibitors of Giardia lamblia fructose-1,6-bisphosphate aldolase; A8B2U2; purified Giardia FBPA; Potency, µM (highest dose often 59.6 µM), hits mostly inhibitors; 290,000 compounds, 0.71% hits; AID 2451; further: nearly all actives have a fitted effect of over 55% in size
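40 nM FBPA preincubated 10 min at RT with compound (up to 57.5 uM final), then substrate plus GAPDH/TPI/NAD/arsenate coupling and diaphorase/resazurin added. Fluorescence read after 20 min at RT, 525/598 nm.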
NS1 function inh: inhibitors of influenza NS1 protein function | AID 2326 | 270,000 compounds, 0.4% hits | Potency, µM (series often up to 46.1 µM); calls by dose curve; further: actives are rising curves; nearly all actives have a fitted effect of over 50% in size
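A cell-based growth assay was used: compounds that relieve NS1-induced slow growth of budding yeast raise OD600. Assay medium was yeast nitrogen base with ammonium sulphate and -URA supplement, pH 6.0, with 2% galactose.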
LmPK inh: blocks Leishmania mexicana pyruvate kinase activity | AID 1721 | purified LmPK, Kinase-Glo ATP luminescence, 1 h | 290,000 compounds, 0.37% hits | Potency, µM (series often up to 57.5 µM), actives largely listed as inhibitors
Target sequence (Q27686 whole entry, looked up): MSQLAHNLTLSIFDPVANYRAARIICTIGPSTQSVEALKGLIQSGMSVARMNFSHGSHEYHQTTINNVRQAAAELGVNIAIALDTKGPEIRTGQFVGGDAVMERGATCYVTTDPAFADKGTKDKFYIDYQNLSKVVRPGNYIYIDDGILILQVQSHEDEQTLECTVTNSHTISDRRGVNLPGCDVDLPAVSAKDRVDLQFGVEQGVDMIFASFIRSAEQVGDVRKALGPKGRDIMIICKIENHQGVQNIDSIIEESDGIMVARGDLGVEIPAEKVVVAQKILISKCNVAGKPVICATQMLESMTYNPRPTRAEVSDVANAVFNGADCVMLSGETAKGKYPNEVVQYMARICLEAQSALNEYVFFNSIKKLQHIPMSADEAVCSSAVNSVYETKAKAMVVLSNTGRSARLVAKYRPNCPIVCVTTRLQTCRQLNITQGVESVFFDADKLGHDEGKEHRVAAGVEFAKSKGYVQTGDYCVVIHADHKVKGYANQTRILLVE
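Purified LmPK (0.1 nM) converted ADP (0.1 mM) to ATP with PEP (0.5 mM) in imidazole buffer pH 7.2 with KCl and MgCl2, 1 h at room temperature. ATP was read by Kinase-Glo luminescence; data normalized to uninhibited and no-enzyme controls.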
Numbers stand for hits; – = inactive; ? = inconclusive; · = no result given; [ ] = remark or other dose. Compounds with a hit are over-represented: about 3.5% of the library has one in this group of screens. Unless noted, the call rests on the fitted dose curve; in most records, active means well fitted curve in the direction sought with a large enough effect; inconclusive means small, poorly fitted or top-dose-only effect, or another doubt; inactive means no such curve, though single readings can be large; an effect the other way counts as inactive or inconclusive.

SMILES	Sm TGR inh	RE007 growth inh	TbPYK inhibitor	Giardia FBPA inh	NS1 function inh	LmPK inh
CCOc1ccc(NC(=O)c2cccc(N3CCCS3(=O)=O)c2)cc1	–	·	–	·	·	·
Cc1ccc(C(C2=C(O)CC(C)(C)CC2=O)C2C(=O)CC(C)(C)CC2=O)s1 (stereo not drawn)	?	–	?	–	–	–
CCOc1ccc(S(=O)(=O)NCCSCc2ccco2)cc1	?	–	–	–	–	–
O=C(Nc1ccc2nc(SCC(=O)N3CCOCC3)sc2c1)c1ccccc1Cl	–	·	–	·	·	·
COc1ccc(C(=O)Nc2nnc(SCc3cc(=O)c4cc(C)ccc4[nH]3)s2)cc1OC	–	·	–	·	·	·
S=c1[nH]nc(-c2cccnc2)n1C1CCCCC1	–	–	?	–	–	8.9µM
COc1cc2cc(CCCOC(=O)c3ccco3)oc(=O)c2cc1OC	50µM	–	–	·	·	·
CC(CNC(=O)Cc1ccc(NC(=O)N2CCSc3ncccc32)cc1)c1ccccc1 (stereo not drawn)	–	·	–[15.4 µM]	·	·	·
O=C1/C(=C/Nc2ccc3c(c2)OCO3)CCc2ccccc21	?	?	?	14µM	–	13µM
CCOCC(O)COc1ccc(NC(=O)CC[S+](C)C)cc1 (stereo not drawn)	·	·	–	·	·	·
CC[n+]1ccc2cc(OC)c(OC)cc2c1Cc1ccc(OC)c(OC)c1	?	–	?	?	–	–
Cc1cc(C)c(S(=O)(=O)NCCSCc2ccco2)c(C)c1	12.6µM	–	–	·	·	·
O=C(/C=C/c1ccco1)c1cccnc1	13µM	·	–	–	–	–
CCOc1ccc(C2SCC(=O)Nc3c2c(=O)[nH]n3C2CCCCCC2)cc1 (stereo not drawn)	–	–	–	–	–	–
COc1ccc(NC(=O)c2ccc(Cl)nc2)cc1S(=O)(=O)N1CCOCC1	–	–	–	·	·	·
Cc1nn(-c2ccccc2)c(Cl)c1CN(C(=O)CCl)c1ccc(Cl)cc1	2µM	–	–	–	–	–
CC(/C=C/c1ccco1)=N/NC(=O)Cc1cccs1	25µM	–	–	–	–	–
CCN(CC)c1ccc(NC(=O)C2CCN(S(=O)(=O)c3c(C)noc3/C=C/c3ccccc3F)CC2)c(C)c1	–	·	–	·	·	·
O=C(O)C1C2C=CC(O2)C1C(=O)Nc1ccc2c(c1)OCCO2 (stereo not drawn)	35µM	·	·	–	–	–
Cc1ccc(/C=C/c2onc(C)c2S(=O)(=O)N2CCC(C(=O)N3CCN(c4cc(C)ccc4C)CC3)CC2)cc1	–	·	–	·	·	·
COc1ccc(CCNC[C@H](O)COc2cccc(C)c2)cc1OC	·	·	–	·	·	·
CCOc1cc(C2CC(=O)N3CN(C4CCCCC4)CSC3=C2C#N)ccc1O (stereo not drawn)	10µM	–	?	0.79µM	–	–
O=[N+]([O-])c1cc(Cl)ccc1N1CCCC1	–	–	–	–	–	–
COc1ccc(CC(=O)Nc2ccc3c(c2)OCO3)cc1S(=O)(=O)N1CCOCC1	–	–	–	–	–	–
Nc1c(Cl)ncnc1N/N=C/c1ccncc1	45µM	–	–	–	–	–
SMILES	Sm TGR inh	RE007 growth inh	TbPYK inhibitor	Giardia FBPA inh	NS1 function inh	LmPK inh
CC(C)CN1CCC(=O)N(C(CSc2ccc(Br)cc2)Cc2ccccc2)CC1 (stereo not drawn)	·	·	·	–	·	·
O=C(c1ccc(Br)cc1)C1CCc2occc2C1=O (stereo not drawn)	56.2µM	–	–	–	–	–
CC1Cc2ccccc2N1Cc1cc(=O)n2ccsc2n1 (stereo not drawn)	22µM	–	–	?	–	–
c1ccc(-n2cnc3cc(NCc4cccs4)ccc32)cc1	–	–	–	–	–	–
COc1ccc2c(c1)c1ccc3c(c1n2C)C(=O)C=CC3=O	1.26µM	·	?	?	–	?
Cc1cccc(C(=O)NCc2ccco2)c1	45µM	–	–	–	–	–
CC1(C)CC(=O)c2c(S(C)(=O)=O)sc(Br)c2C1	15.8µM	–	–	–	–	–
CCN(CC)CCNC(=O)c1[nH]c2ccccc2c1Sc1ccc(Cl)cc1	–	·	–	·	·	·
COc1ccc(NC(=O)Cn2ncc(Cl)c(Cl)c2=O)cc1S(=O)(=O)N1CCOCC1	10µM	·	–	–	–	–
CC1CCCCC1n1c(-c2cccnc2)n[nH]c1=S (stereo not drawn)	–	–	11µM	–	–	20µM
Cc1cc(C)cc(NC(=O)N2CCC(CN3CCCCCC3)CC2)c1	–	·	–	·	·	·
Cc1ccc(-n2nc(C)c3c(C(=O)Nc4ccc(C)cc4Cl)cc(C)nc32)cc1	–	·	–	·	·	·
COc1ccc(CC(=O)Nc2ccc(C#N)c(Cl)c2)cc1S(=O)(=O)N1CCOCC1	13µM	–	–	·	–	–
O=S(=O)(Nc1cccc2cccnc12)c1ccccc1	–	–	–	18µM	–	–
Cc1ccc(-c2nc(CS(=O)(=O)CC(=O)NC3CCCCCC3)c(C)o2)cc1	25.1µM	–	–	–	–	–
c1ccc(-c2cnc(CSc3nnc4ccccn34)o2)cc1	10µM	–	–	?	–	–
O=[N+]([O-])C1=CC=C2C(=NC3(CCCCC3)N2O)C1=NCCO	?	–	–	7.1µM	–	–
Cc1ccc(S(=O)(=O)NCCSCc2ccco2)cc1	?	–	–	–	–	–
Cc1cc(C(=O)N/N=C/c2ccco2)n[nH]1	–	–	–	–	–	–
